Screens as filed in PubChem.
This is a sample that favours compounds with a hit; in the whole collection about 6.1% have one here.
D1 ag – agonists of human D1 dopamine receptor; HEK293 T-REx D1 cells, calcium flux, agonist mode; activation, % at 2 µM; hit rate 1% among 360,000; AID 504660; in the data active means activation above about 30%; further: 0% is about no effect
Target sequence (P21728 whole entry, looked up): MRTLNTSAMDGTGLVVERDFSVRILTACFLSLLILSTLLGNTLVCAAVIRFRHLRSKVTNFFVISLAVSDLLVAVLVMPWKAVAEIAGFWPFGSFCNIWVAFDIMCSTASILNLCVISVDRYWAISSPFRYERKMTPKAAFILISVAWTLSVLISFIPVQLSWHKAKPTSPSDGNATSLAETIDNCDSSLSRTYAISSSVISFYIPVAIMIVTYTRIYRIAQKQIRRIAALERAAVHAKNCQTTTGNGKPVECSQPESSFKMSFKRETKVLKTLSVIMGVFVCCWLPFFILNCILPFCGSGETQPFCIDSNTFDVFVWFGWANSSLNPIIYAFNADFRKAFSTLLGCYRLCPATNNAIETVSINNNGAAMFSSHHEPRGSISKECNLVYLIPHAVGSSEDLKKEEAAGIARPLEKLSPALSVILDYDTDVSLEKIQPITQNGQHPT
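Tetracycline-induced HEK293 TREx D1 cells, force-coupled to calcium signalling, were dye-loaded with a no-wash calcium kit. Compound was pin-added after a 10 s baseline. Fluorescence was read kinetically at 1 cycle/s for 180 s, with calcium rises flagged as agonism.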
DRD3 antagonist – antagonists of human D3 dopamine receptor; D3R cells, DiscoveRx beta-arrestin luminescence, antagonist mode; hits give low values; max response, negative = inhibition, %; hit rate 2.5% among 360,000; AID 652054; in the data active means max response below about -50%; inconclusive means no clear call, values can overlap the other calls; further: on the % scale 0 is the no-effect control and ±100 the full control effect
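Cells expressing the human receptor were seeded at 1500 cells/well, incubated overnight at 37 degrees C in 5% CO2, then exposed to library compounds with dopamine controls for 90 minutes at 37 degrees C before luminescent detection.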
D3 ag – activates the human D3 dopamine receptor | P35462 | D3R DiscoveRx beta-arrestin cells, luminescence, 90 min | max activation, % | hit rate 0.58% among 410,000 | AID 652048; in the data active means max activation above about 30%; further: 0% is about no effect
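Agonist-mode cell screen: cells plated at 1500/well and incubated overnight at 37 °C, then exposed to library compounds for 90 min at 37 °C. Detection reagent was added for 30–60 min at room temperature, and luminescence was read.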
D1 antag – human D1 dopamine receptor antagonism | P21728 | HEK293 TREx D1 cells, calcium flux, dopamine EC80; hits give low values | activity change, negative = inhibition, % at 10 µM | hit rate 3.2% among 360,000 | AID 504652; in the data active means activity change below about -30%; further: on the % scale 0 is the no-effect control and ±100 the full control effect
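Tetracycline-induced HEK293 Trex D1 cells, force-coupled to calcium, dye-loaded; compounds added and read 180 s, then EC80 dopamine added and calcium flux tracked kinetically another 180 s.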
ERG Ets-DNA blk – ERG Ets/DNA interaction inhibition | P11308 | fluorescence polarization, His-ERG Ets domain / labelled DNA | Potency, µM (series often up to 76.9 µM), inactives show at the highest dose FP activity, negative = inhibition, most hits filed as inhibitors | hit rate 0.028% among 370,000; active means well fitted inhibition curve with a large enough effect in the polarisation, with a control signal flat; inconclusive means small, poorly fitted or top-dose-only effect, or effect the other way, or a change in a side signal; inactive means no such curve, though single readings can be large or run the other way; the % refers to the polarisation;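 further: polarization taken with two DNA probes labelled with fluorescein and Texas red; potency means the concentration at half of the fitted maximal effect; % of control where 0% means no effect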
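His-tagged ERG Ets domain (1 uM in the protein solution; 300mM KCl, 50mM Tris-HCl, 1mM EDTA, 1mM DTT, pH 7.5) received compound, then a probe mix of 5 nM fluorescein-DNA and 100nM Texas-615-DNA. Fluorescence polarization was read for both dyes.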
D1 potentiator – human D1 dopamine receptor positive modulation. P21728. hit rate 0.036% among 360,000. HEK293 TREx D1 cells, calcium flux, dopamine EC20 potentiation. potentiation, % at 10 µM; in the data active means potentiation above about 30%; further: 0% is about no effect
* marks the source's active call; other numbers are inactive results; u = inconclusive; x = no result shown; ! = not active in a repeat.

SMILES | D1 ag | DRD3 antagonist | D3 ag | D1 antag | ERG Ets-DNA blk | D1 potentiator
O=C(C1CCC(=O)N(C2CCCC2)C1)N1CCN(Cc2cccc(F)c2)CC1 (stereo unspecified) | 3 | 3 | 3 | -12 | 19% | -6
CCC(CC)C(=O)Nc1cccc(C(=O)Nc2ccc3c(c2)OCO3)c1 | 2 | -20 | -5 | -26 | -4% | -8
COc1ccc(-c2cc(C(F)(F)F)n3nc(C(=O)O)cc3n2)cc1OC | 2 | -13 | -6 | -16 | -22% | -6
COc1cc([N+](=O)[O-])cc(/C=N/NC(=O)Cn2nccc2C)c1O | 1 | -53* | -12 | -1 | 3% | -6
C=CC[C@@H](Cc1ccc(F)cc1)C(=O)OC[C@@H]1CCCN1C(=O)[C@@H](CC=C)CC(=O)N[C@H](CO)Cc1ccccc1 | x | u | -9 | x | -3% | x
CCCNC(=O)Cn1c(=O)/c(=C\c2ccc(-c3ccc([N+](=O)[O-])cc3)o2)s/c1=C\C(=O)C(C)(C)C | 283* | 45 | 3 | -83* | 4% | -7
NC(=O)c1sc2nc(-c3ccccc3)ccc2c1N | 4 | 17 | 1 | -5 | 0% | 2
CC(C)(CO)Cc1cc(C(C)(C)C)c(O)c(C(C)(C)C)c1 | 71* | 21 | 11 | 22 | -10% | -3
O=[N+]([O-])c1ccc(O)c(Nc2c([N+](=O)[O-])ccc3nonc23)c1 | 19 | u | -18 | -49* | -7% | -2
Cc1ccc(CNC(=O)CNC(=S)N(Cc2ccccc2)Cc2ccccc2F)cc1 | 6 | -29 | -8 | -30* | 1% | -14
CCNCc1ccc(OCc2cccs2)c(OCC)c1 | 2 | -1 | -2 | -16 | -4% | -4
CN(C)C(=O)C(=O)c1c(-c2ccccc2)cc2ccccn12 | 0 | 13 | 2 | -8 | 8% | 0
COc1cccc(OC)c1OCCCCN1CCC(Cc2ccccc2)CC1 | 6 | -75* | -21 | x | -5% | -11
CCn1c(/C=C/c2c(C)n(CC)c3ccccc23)nc2ccccc2c1=O | 5 | 57 | 35* | 6 | -6% | -3
CCn1c(SCC(=O)NC2CCCCC2)nnc1-c1ccccn1 | 4 | 1 | -3 | 2 | -7% | 3
Cc1cccn2c(=O)c(/C=N/O)c(Nc3ccccc3F)nc12 | 0 | -3 | 15 | -7 | -14% | -4
CCN(CC)C(=O)c1sc2nc(-c3cccs3)cc(-c3ccc(Cl)cc3)c2c1N | 55* | -14 | -2 | -21 | 0% | 12
CN(C)S(=O)(=O)N1CCN(CC(O)COc2ccc3cc(Br)ccc3c2)CC1 (stereo unspecified) | 14 | 21 | 4 | -49* | -8% | -7
O=C(CCN1C(=O)c2cccc3cccc(c23)C1=O)N1CCN(Cc2ccc3c(c2)OCO3)CC1 | 0 | 10 | -3 | -30* | 2% | 5
CCOC(=O)C1=C(O)/C(=C/c2ccc(OCC(=O)O)c(OCC)c2)SC1=Nc1ccccc1 | 3 | -13 | -8 | 2 | 9% | -1
CCOc1ccc(CN2CCN(Cc3cnc(-c4ccccc4)s3)CC2CCO)cc1 (stereo unspecified) | 61* | -16 | -3 | -10 | 3% | -3
CCCCN(C)CCCNC(=O)C1CCN(c2nc3ccc(CC)cc3s2)CC1 | 84* | x | -11 | -53* | -1% | 3
CC(=O)Nc1ccc2c(COC(=O)[C@@H](NS(=O)(=O)c3ccc(C)cc3)C(C)C)cc(=O)oc2c1 | x | -6 | 1 | x | -1% | x
CC(=O)OCCNc1cc(SCc2ccco2)c2nonc2c1[N+](=O)[O-] | 0 | u | -1 | 2 | u | 1
Cc1occc1C(=O)N/N=C/c1cnn(C)c1C | 1 | 13 | -1 | -40* | 5% | -13
SMILES | D1 ag | DRD3 antagonist | D3 ag | D1 antag | ERG Ets-DNA blk | D1 potentiator
CC(C)(C)OC(=O)NCCCCCNC(=O)c1nc[nH]c1C(=O)NCC(=O)OCc1ccccc1 | x | 110 | 27 | x | -3% | x
Cc1cc(C)c(NC(=O)CS(=O)CC(=O)N2CCN(c3ccccc3)CC2)c(C)c1 (stereo unspecified) | -1 | 18 | 3 | 17 | -1% | 2
COCCOC(=O)C1=C(C)NC(=O)N(C(C)=O)C1c1ccc(Cl)cc1 (stereo unspecified) | 16 | -102* | -7 | 0 | x | -2
Cc1ccc(C(=O)N2CCOCC2)cc1S(=O)(=O)N1CCOCC1 | 5 | -2 | 0 | -10 | -4% | -1
N#C/C(=C\c1ccc(N2CCOCC2)o1)c1ccccc1 | 0 | -30 | -18 | 9 | x | -4
COC(=O)c1ccc2c(c1)C(C)(C)C(/C=C/c1ccc(O)cc1)=[N+]2C | 20 | u | -51 | -6 | u | 0
O=C(NNc1nc2ccccc2nc1C(F)(F)F)c1ccccc1 | 4 | u | 5 | -3 | -8% | -3
CN(CC(=O)Nc1cccc(C#N)c1)Cc1ccc(Cl)cc1 | 1 | -74* | -18 | -42* | -6% | -11
COC(=O)c1sc(S(=O)(=O)N2CCN(c3ccc(OC)cc3)CC2)c(C(=O)OC)c1C | 3 | -19 | 8 | -40*! | -1% | 0
CC1(C)CC(=O)C2=C(C1)NC(=O)CC2c1ccccc1F (stereo unspecified) | 1 | -20 | 1 | -31* | -3% | -6
Cc1ccc(NC(=O)c2ncn(CCCNCc3ccc4c(c3)OCO4)n2)cc1C | x | -12 | -31 | x | -6% | x
CCOC(=O)c1sc(NC(=O)Nc2ccccc2Cl)cc1C | 15 | 6 | -30 | -39* | 14% | -6
CC1CCCCN1C(=O)CSc1nnc(-c2ccccc2O)o1 (stereo unspecified) | 0 | 5 | -8 | 3 | 3% | -7
Cc1ccc(S(=O)(=O)NC(C)(C)C)cc1C(=O)OCC(=O)N1CCCC1=O | 2 | 19 | 5 | 12 | -2% | -2
CC1CCC2C(=O)N(c3ccc(Cc4ccncc4)cc3)C(=O)C2C1 (stereo unspecified) | 11 | -12 | -7 | -30* | 1% | -8
CCN(CC)CCOC(=O)C1(c2ccccc2)CCCC1 | 13 | -19 | -20 | -8 | x | 8
COc1ccc(/C=C2\CN(Cc3ccccc3)C/C(=C\c3ccc(OC)cc3OC)C2=O)c(OC)c1 | 6 | 7 | 25 | -4 | -4% | -7
Cc1cccc(-c2nc3ccccc3c(=O)[nH]2)c1 | 0 | -4 | 10 | -30* | 5% | 10
CCc1ccc(CN(Cc2cn[nH]c2-c2ccc(OC)cc2)C(=O)Nc2cc(Cl)ccc2OC)cc1 | 2 | x | 11 | -62* | -11% | 4
Cc1c(N2C(=O)c3cccc4cccc(c34)C2=O)c(=O)n(-c2ccccc2)n1C | 1 | -9 | -6 | -18 | -3% | -4
COc1ccc(OC)c(/C=C/c2nc3ccccc3[nH]c2=O)c1 | 62* | 6 | 22 | -2 | 3% | -1
COCCNC(=O)C(c1ccccc1F)N(C(=O)C(=O)NC1CCCC1)C1CCCCC1 (stereo unspecified) | 1 | 4 | -13 | -3 | 3% | -4
COc1ccc2c(c1)nc(SCC(=O)c1cccs1)n2C | 0 | -9 | -8 | -36* | x | -4
